Several values for one entry are separate records, joined by “and”; a condition that tells them apart may be missing. Equal values may be shown once. Inconclusive results are not listed. Activity calls are given as the source filed them.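 The calls were made as follows, unless noted: active = normalized viability below 100% at a tested concentration; inactive = the rest.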
Columns and labels:
[1] = viability loss in pontine glioma line – cell-based, SU-DIPG-XVII, MIPE5.0, CellTiter-Glo, qHTS, dose response (AID 1347060; cut-off not given, nearly all actives have AC50 up to about 26 µM;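 also: cells exposed to compound for 48 hours before viability readout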); details: CellTiter-Glo ATP luminescence
[2] = viability loss in pontine glioma line – cell-based, SU-DIPG-XIII, MIPE5.0, CellTiter-Glo, qHTS, dose response (AID 1347064; cut-off not given, nearly all actives have AC50 up to about 23 µM;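 also: cells exposed to compound for 48 hours before the viability read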); details: CellTiter-Glo ATP luminescence
[3] = viability loss in pontine glioma line – cell-based, SU-DIPG-XXV, MIPE5.0, CellTiter-Glo, qHTS, dose response (AID 1347065; cut-off not given, nearly all actives have AC50 up to about 26 µM;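 also: cells exposed to compound for 48 hours before ATP readout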); details: CellTiter-Glo ATP luminescence
[4] = JHH-DIPG-1 glioma cell viability, MIPE5.0 library, CellTiter-Glo luminescence, qHTS (AID 1347067; cut-off not given, nearly all actives have AC50 up to about 26 µM;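 also: cells exposed to compound for 48 hours before readout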); details: JHH-DIPG-1 glioma viability, CellTiter-Glo ATP luminescence
[5] = growth inhibition of DIPG cells – cell-based, MIPE5.0 library, qHTS (AID 1347068; cut-off not given, nearly all actives have IC50 up to about 30 µM;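 also: cells exposed to compound for 48 hours before viability readout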); details: SU-DIPG-XXV viability
[6] = MELAS cybrid and Rieske KO viability enhancers – cell-based, MELAS cybrids, Rieske KO mouse fibroblasts, CellTiter-Glo, primary screen (AID 1508586;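 active = mean z-score across replicates of 1.96 or higher in either the MELAS or the Rieske mutant cell line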;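 also: z relative to plate mean and SD of compound and empty wells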); details: low glucose
[7] = viability loss with induced miR-34 in A549 – imaging, A549 dox-inducible miR-34, nuclei and caspase counts, primary screen (AID 1347080;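 active = compounds whose cell count with miR-34 switched on is under 0.7 times the count with it off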); details: A549 miR-34 inducible, Hoechst nuclei count, 48 h
[8] = compounds altering HSF1 focus formation in cells – imaging, Selleck Cancer Library (AID 1347162; in the data active = plate-normalised HSF1 focus index below about 0.46); details: human cells, HSF1 nuclear foci imaging, at 10 µM; SSMD: measured here: HSF1 foci SSMD mean; cell count: measured here: cell number; plate-normalised HSF1 focus index: stronger effect = lower value
[9] = drug combination growth inhibition, ovarian cancer – cell-based, oncology-focused library, rucaparib conditional, profiling panel (AID 1508598); details: patient-derived ovarian cancer cells, CellTiter-Glo viability, 144 h, stronger effect = lower value
[10] = MELAS cybrid survival, CellTiter-Glo 48 h, stronger effect = higher value
[11] = Rieske KO mouse fibroblast survival, CellTiter-Glo 72 h
[12] = stronger effect = lower value, cell number ratio, induced over uninduced
[13] = measured here: relative caspase fold change +Dox/-Dox
[14] = measured here: total cells with miR-34 induction, stronger effect = lower value
[15] = measured here: total cells without miR-34 induction
[16] = at 0.000305 µM, OCI-C5x cells, with rucaparib 10 µM, 100% = cells with rucaparib alone
[17] = at 0.000305 µM, OCI-C5x cells, without rucaparib
[18] = at 0.000305 µM, OCI-P5x cells, with rucaparib 20 µM, 100% = cells with rucaparib alone
[19] = at 0.000305 µM, OCI-P5x cells, without rucaparib
[20] = at 0.00122 µM, OCI-C5x cells, with rucaparib 10 µM, 100% = cells with rucaparib alone
[21] = at 0.00122 µM, OCI-C5x cells, without rucaparib
[22] = at 0.00122 µM, OCI-P5x cells, with rucaparib 20 µM, 100% = cells with rucaparib alone
[23] = at 0.00122 µM, OCI-P5x cells, without rucaparib
[24] = at 0.00488 µM, OCI-C5x cells, with rucaparib 10 µM, 100% = cells with rucaparib alone
[25] = at 0.00488 µM, OCI-C5x cells, without rucaparib
[26] = at 0.00488 µM, OCI-P5x cells, with rucaparib 20 µM, 100% = cells with rucaparib alone
[27] = at 0.00488 µM, OCI-P5x cells, without rucaparib
[28] = at 0.0195 µM, OCI-C5x cells, with rucaparib 10 µM, 100% = cells with rucaparib alone
[29] = at 0.0195 µM, OCI-C5x cells, without rucaparib
[30] = at 0.0195 µM, OCI-P5x cells, with rucaparib 20 µM, 100% = cells with rucaparib alone
[31] = at 0.0195 µM, OCI-P5x cells, without rucaparib
[32] = at 0.0781 µM, OCI-C5x cells, with rucaparib 10 µM, 100% = cells with rucaparib alone
[33] = at 0.0781 µM, OCI-C5x cells, without rucaparib
[34] = at 0.0781 µM, OCI-P5x cells, with rucaparib 20 µM, 100% = cells with rucaparib alone
[35] = at 0.0781 µM, OCI-P5x cells, without rucaparib
[36] = at 0.313 µM, OCI-C5x cells, with rucaparib 10 µM, 100% = cells with rucaparib alone
[37] = at 0.313 µM, OCI-C5x cells, without rucaparib
[38] = at 0.313 µM, OCI-P5x cells, with rucaparib 20 µM, 100% = cells with rucaparib alone
[39] = at 0.313 µM, OCI-P5x cells, without rucaparib
[40] = at 1.25 µM, OCI-C5x cells, with rucaparib 10 µM, 100% = cells with rucaparib alone
[41] = at 1.25 µM, OCI-C5x cells, without rucaparib
[42] = at 1.25 µM, OCI-P5x cells, with rucaparib 20 µM, 100% = cells with rucaparib alone
[43] = at 1.25 µM, OCI-P5x cells, without rucaparib
[44] = at 5 µM, OCI-C5x cells, with rucaparib 10 µM, 100% = cells with rucaparib alone
[45] = at 5 µM, OCI-C5x cells, without rucaparib
[46] = at 5 µM, OCI-P5x cells, with rucaparib 20 µM, 100% = cells with rucaparib alone
[47] = at 5 µM, OCI-P5x cells, without rucaparib

CC(C)C(=O)OCC(=O)[C@@]12O[C@H](C3CCCCC3)O[C@@H]1C[C@H]1[C@@H]3CCC4=CC(=O)C=C[C@]4(C)[C@H]3[C@@H](O)C[C@@]12C
1.73: z-score [6, 11]
active: AC50 [1] 13200 nM | AC50 [2] 13200 nM | AC50 [3] 8330 nM | AC50 [4] 2950 nM | IC50 [5] 14800 nM
inactive: z-score [6, 10] -0.376

COc1cc(Nc2ncc(F)c(Nc3ccc4c(n3)NC(=O)C(C)(C)O4)n2)cc(OC)c1OC
inactive: fold change [7, 12] 1.02 and 1.15 | plate-normalised HSF1 focus index [8] 1.18 | z-score [6, 10] -0.458 and -0.514 | viability [9, 16] 109% | viability [9, 17] 101% | viability [9, 20] 111% | viability [9, 21] 109% | viability [9, 24] 111% | viability [9, 25] 111% | viability [9, 28] 118% | viability [9, 29] 112% | viability [9, 32] 107% | viability [9, 33] 114% | viability [9, 36] 112% | viability [9, 37] 126% | viability [9, 40] 116% | viability [9, 41] 127% | viability [9, 44] 122% | viability [9, 45] 151%
1520 and 950: cell count [7, 15]
0.841 and 0.707: fold change [7, 13]
7530: cell count [8]
1550 and 1090: cell count [7, 14]
0.0101 and 0.0182: z-score [6, 11]
2.8: SSMD [8]
active: AC50 [1] 1180 nM | AC50 [2] 1860 nM | AC50 [3] 1320 nM | AC50 [4] 5900 nM | viability [9, 18] 83% | viability [9, 19] 96.3% | viability [9, 22] 82.7% | viability [9, 23] 86.9% | viability [9, 26] 78.5% | viability [9, 27] 95.2% | viability [9, 30] 70.2% | viability [9, 31] 74.2% | viability [9, 34] 59.3% | viability [9, 35] 55% | viability [9, 38] 46.3% | viability [9, 39] 50% | viability [9, 42] 81.5% | viability [9, 43] 99.3% | viability [9, 46] 79% | viability [9, 47] 96.9%

C#CC[C@H](c1nc2cc(Cl)ccc2c(=O)n1Nc1ccccc1)N(CCCN)C(=O)c1cccc(Cl)c1F
inactive: viability [9, 16] 125% | viability [9, 17] 105% | viability [9, 18] 109% | viability [9, 20] 130% | viability [9, 21] 102% | viability [9, 22] 109% | viability [9, 24] 115% | viability [9, 25] 109% | viability [9, 26] 107% | viability [9, 28] 125% | viability [9, 29] 112%
active: AC50 [1] 417 nM | AC50 [2] 4680 nM | AC50 [3] 372 nM | AC50 [4] 742 nM | IC50 [5] 417 nM | viability [9, 19] 94.3% | viability [9, 23] 97.9% | viability [9, 27] 92.1% | viability [9, 30] 96.2% | viability [9, 31] 90.6% | viability [9, 32] 67.5% | viability [9, 33] 57.4% | viability [9, 34] 91.9% | viability [9, 35] 49.8% | viability [9, 36] 57% | viability [9, 37] 55% | viability [9, 38] 59.6% | viability [9, 39] 17.5% | viability [9, 40] 56.2% | viability [9, 41] 46.9% | viability [9, 42] 54.9% | viability [9, 43] 15.7% | viability [9, 44] 1.31% | viability [9, 45] 3.55% | viability [9, 46] 0.597% | viability [9, 47] 1.54%

CCOC(=O)CCNc1cc(N2CCc3ccccc3CC2)nc(-c2ccccn2)n1
active: AC50 [1] 2950 nM | AC50 [2] 3320 nM | AC50 [3] 14800 nM | AC50 [4] 5250 nM | IC50 [5] 8330 nM | fold change [7, 12] 0.698
3830: cell count [7, 14]
inactive: z-score [6, 10] -0.444
5480: cell count [7, 15]
1.37: fold change [7, 13]
-0.225: z-score [6, 11]

C=C1C[C@@H]2CC[C@@]34C[C@H]5O[C@H]6[C@@H](O3)[C@H]3O[C@H](CC[C@@H]3O[C@H]6[C@H]5O4)CC(=O)C[C@@H]3[C@@H](OC)[C@@H](C[C@H](O)CN)O[C@H]3C[C@H]3O[C@@H](CC[C@@H]1O2)C[C@@H](C)C3=C
active: AC50 [1] 2.7 nM | AC50 [2] 42.8 nM | AC50 [3] 1.21 nM | AC50 [4] 9.59 nM | IC50 [5] 9.59 nM

Reference: PubChem BioAssay
